Rows were chosen to be rich in hits. Some 4.1% of all compounds tested hit in one or more screens of this group.
hcDAF-12 act = H. contortus DAF-12 nuclear receptor activators, primary screen, cell-based, luminescence, HEK293, lit1-tk-luc reporter; HEK293 hcDAF-12 lit1-tk-luc reporter; 0% DMSO, 100% Δ7-dafachronic acid; activation, % at 6.8 µM; 1.4% of 370,000 active;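 active = activation above the mean of all tested compounds plus 3 SD, cut at about 5.5% in these data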
hgDAF-12 ag = H. glycines DAF-12 receptor agonists, primary screen, cell-based, luminescence, HEK293, GAL4 fusion, UAS-luciferase; AID 687014, 2013; activation, % at 6.8 µM; Nuclear hormone receptor DAF-12 (Heterodera glycines), GAL4 fusion; HEK293 GAL4-hgDAF12 UAS-luciferase reporter, agonist luminescence; normalized to butyrate control; 1.8% of 370,000 active;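 active = activation above a cutoff set at the mean of all screened compounds plus 3 SD, cut at about 10% in these data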
ssDAF12 agonist = S. stercoralis DAF-12 nuclear receptor activators, primary screen, cell-based, luminescence, HEK293, GRIP1 co-expression, lit1-tk-luc. Nuclear hormone receptor DAF-12 (Strongyloides stercoralis). AID 652126, 2013. HEK293 ssDAF-12/GRIP1 lit1-tk-luc reporter; % of 3 µM dafachronic acid response. activation, % at 6.8 µM. 1% of 370,000 active;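 active = activation above the mean over all tested compounds plus 3 SD, cut at about 0.9% in these data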
DAX1 inh-1 = DAX1 (NR0B1) inhibitors on StAR promoter, primary screen, cell-based, luminescence, SF-1 (NR5A1), full-length DAX-1; HEK293T StAR-luciferase reporter, SF-1/DAX-1 repression relief; inhibition, % at 6.8 µM; 1.1% of 370,000 active;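 active = inhibition above the mean over all tested compounds plus 3 SD, cut at about 3.6% in these data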;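 note: higher inhibition means more luminescence from relief of DAX-1 repression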
DAX1 inh-2 = DAX1 (NR0B1) inhibitors, primary screen, cell-based, HEK293, Gal4-DAX1, luciferase luminescence; Nuclear receptor subfamily 0 group B member 1 (Homo sapiens), P51843; HEK293 Gal4-DAX1 luciferase reporter; inhibition, % at 6.75 µM; 0.99% of 340,000 active; AID 504766, 2011;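 active = inhibition above the mean over all tested compounds plus 3 SD, cut at about 4.2% in these data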;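 note: inhibition shows as a rise in luminescence from relieved DAX1 repression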
Target sequence (P51843 207-470 limits assumed): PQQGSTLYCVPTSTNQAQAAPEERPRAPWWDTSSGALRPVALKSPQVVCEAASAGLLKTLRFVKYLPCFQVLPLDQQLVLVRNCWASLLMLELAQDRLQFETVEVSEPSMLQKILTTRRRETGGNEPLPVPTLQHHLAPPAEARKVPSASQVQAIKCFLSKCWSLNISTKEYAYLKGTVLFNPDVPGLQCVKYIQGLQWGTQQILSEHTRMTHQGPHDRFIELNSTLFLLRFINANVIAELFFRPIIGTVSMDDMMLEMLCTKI
Each line names hits and unclear results; the compound was inactive in the other large screens.

O=C(Nc1ccccc1)C1CCN(C(=O)c2ccc([N+](=O)[O-])cc2)CC1	none
COC(=O)c1c(NC(=O)Cc2ccccc2)sc2c1CCN(C(C)C)C2	none
CC(C)[C@H](NS(=O)(=O)c1ccc(F)cc1F)C(=O)N1CCC[C@H]1C(=O)NCc1ccccc1	none (no result: DAX1 inh-2)
C=CCn1c(C)nc2c(sc3nc4c(cc32)COC(C)(C)C4)c1=O	hgDAF-12 ag 13, DAX1 inh-2 4.7
O=C(O)Cn1c(SCc2cccc3ccccc23)nc2ccccc21	hcDAF-12 act 6.1
CCCCOc1ccc(C(=O)N2CCNC(=O)C2CC(=O)OC(C)C)cc1 (stereo not given)	ssDAF12 agonist 1.9
COc1ccc(Cc2c(-c3ccc(Cl)cc3)nc3cc(C)c(Br)c(C)n23)c(C)c1	hgDAF-12 ag 13.2, ssDAF12 agonist 0.9 (no result: DAX1 inh-2)
CC(=O)Nc1ccccc1OCC(=O)NC(C)c1ccccc1 (stereo not given)	ssDAF12 agonist 1.0
COc1cc(C=NNc2ccccc2)ccc1OC(=O)c1ccccc1	none
c1ccc2oc(NC3=NCN(C4CCCCC4)CN3)nc2c1	none (no result: DAX1 inh-2)
COc1ccc(OC)c(CN2C(=O)CCCC2(C)c2nnnn2C2CCCC2)c1 (stereo not given)	none (no result: DAX1 inh-2)
O=C(N[C@@H](Cc1cccnc1)C(=O)N1CCC[C@H]1C(=O)NC1CCCC1)c1ccccc1	none (no result: DAX1 inh-2)
C=Cn1ccnc1CC(O)c1ccc(OC)cc1 (stereo not given)	DAX1 inh-2 5.8
Brc1c(CSc2nc3ccccc3o2)nc2ncccn12	none
COc1cccc(C2CC(c3ccccc3OC)n3ncnc3N2)c1 (stereo not given)	DAX1 inh-2 5.5
CCCC(=O)n1nc(-c2ccc(C)cc2)nc1NCc1ccco1	hgDAF-12 ag 13
Cc1cc(C)c(C(=O)Nc2ccc3c(c2)OCCO3)c(C)c1	none
Cc1ccc(NC(=O)CSc2ccccc2NC(=O)c2ccccc2)cc1Cl	hcDAF-12 act 5.6
CCCCCCc1ccc(-c2ncc(N)cn2)cc1	hgDAF-12 ag 11
CN1[C@@H](Cc2ccccc2)COc2cccc(F)c2S1(=O)=O	none (no result: DAX1 inh-2)
CC(C)(O)c1[nH]c2cc(C(F)(F)F)ccc2c1C(C)(C)O	none
C/C(=N\NC(=O)c1c[nH]c2ccccc12)c1ccccn1	none
CCCCNS(=O)(=O)/C=C/c1cc(C)ccc1CNC(=O)OC(C)(C)C	none (no result: DAX1 inh-2)
COCc1nnc(NC(=O)COc2ccc3c(c2)OCO3)s1	none
CSc1ccc(-c2csc(N3CCC(C(N)=O)CC3)n2)cc1	none (no result: DAX1 inh-1, DAX1 inh-2)
Cc1cc(C)cc(OCC(=O)N2N=C(C(F)(F)F)CC2(O)C(C)(C)C)c1 (stereo not given)	none
CC(=O)Nc1ccc(NC(=O)COC(=O)c2ccccc2SCC(=O)N2CCCC2)cc1	none
O=C1NC(c2ccc3c(c2)OCO3)Nc2ccccc21 (stereo not given)	none
COC(=O)c1cc2c(c3c4cc(F)ccc4n(S(=O)(=O)c4cccc(C)c4)c13)C(=O)N(Cc1ccco1)C2	none (no result: DAX1 inh-2)
CCOC(=O)c1c(/N=C/c2ccc(OC)cc2O)sc2c1CCN(C)C2	none
COc1cccc(C2CC=C(C(=O)O)CN2S(=O)(=O)c2ccc(C)cc2)c1 (stereo not given)	none (no result: DAX1 inh-2)
COC(=O)c1cc(-c2ccc(C)cc2)n[nH]1	none
COC(=O)C1CN(C2CCCC2)CCS(=O)(=O)N1Cc1cn(Cc2ccc(C)cc2)nn1 (stereo not given)	none (no result: DAX1 inh-2)
O=C(Nc1ccc2[nH]ncc2c1)c1ccccc1	none
O=C(NCc1ccccc1Cl)C1CCN(C(=O)c2ccc(F)cc2)CC1	none
O=C(Nc1ccc(-c2nc3ncccc3o2)cc1)c1ccc(Br)o1	none
C=Cn1cc[n+](CC(=O)c2cccs2)c1	hcDAF-12 act 5.6
Oc1ccccc1C1=NN(c2ccccc2)C(c2ccc(F)cc2)C1 (stereo not given)	none
CN(CCCOC(=O)c1cc2ccccc2o1)C1CN(Cc2cn(Cc3ccccc3Cl)nn2)S(=O)(=O)C1 (stereo not given)	none (no result: DAX1 inh-2)
CN(C)/C=C/C(=O)c1cccc(Oc2ncccn2)c1	DAX1 inh-2 4.6
COc1ccc(C2Nc3ccccc3C(=O)N2c2ccccc2)cc1CN1CCOCC1 (stereo not given)	DAX1 inh-2 6.1
CCOC(=O)c1ccc2nc(NC(=O)c3cccs3)sc2c1	hgDAF-12 ag 12.4, DAX1 inh-2 4.8
COc1ccc(C(=O)Nc2ccc3cn[nH]c3c2)c(OC)c1	ssDAF12 agonist 0.9
O=S1(=O)c2ccc(N3CCC[C@H]3CO)cc2O[C@H]2CCN1C2	none (no result: DAX1 inh-2)
CCc1nnc(NC(=O)CCn2cnc3ccccc3c2=O)s1	ssDAF12 agonist 1.0 (no result: DAX1 inh-2)
COc1cccc2c(NCc3ccccc3)nc(-n3c(N)nc4ccccc43)nc12	none (no result: DAX1 inh-1, DAX1 inh-2)
Oc1cc(O)cc(C=Cc2ccc(O)c(O)c2)c1	DAX1 inh-1 4.3 (no result: DAX1 inh-2)
Clc1ccc(SCc2cn3ccccc3n2)cc1	hgDAF-12 ag 12
COc1ccc(S(=O)(=O)n2c(C)nc3ccccc32)cc1C	hgDAF-12 ag 12
Cc1occc1C(=O)N/N=C/c1ccc(OCc2ccccc2)cc1	none
O=C1NC[C@H](CCCCN2C[C@H](Cc3ccccc3)N(CC3CCCCC3)C(=O)C2=O)N(CCC2CCCCC2)C1=O	ssDAF12 agonist 1.4 (no result: DAX1 inh-2)
Cc1c(C(=O)O)cnc2cc(-c3ccc(Cl)cc3)nn12	ssDAF12 agonist 1.1
CN(C)CCCN(C(=O)c1ccc(S(=O)(=O)N(C)C)cc1)c1nc2cc3c(cc2s1)OCO3	ssDAF12 agonist 1.5
O=C(CSc1ccc(-c2ccncc2)nn1)N1CCCCC1	none
COC(=O)c1cc(-c2ccc(OC)cc2)n[nH]1	hgDAF-12 ag 11
CC(C)(C)c1ccc(-c2cc(C(=O)NNC(=O)Nc3ccccc3)c3ccccc3n2)cc1	hgDAF-12 ag 11.2, DAX1 inh-1 3.9
CCc1ccc(-c2csc(-c3c[nH]c4ccccc34)n2)cc1	hcDAF-12 act 6.2
CN1CCN(c2nc(-c3ccccc3O)nc3ccccc23)CC1	hcDAF-12 act 6.5
CC(=Cc1ccccc1)C=C1SC(=S)N(CCCC(=O)Nc2ccc(C(=O)O)cc2)C1=O	DAX1 inh-1 4.2 (no result: DAX1 inh-2)
c1cnc2ncc3sccc3c2c1	none
CC(C)=C(C#N)c1nc2ccccc2s1	DAX1 inh-2 5.4
O=C(c1ccc(Cl)cc1)N1CCC(Oc2cccnc2)CC1	none (no result: DAX1 inh-2)
CCn1c(SCC(=O)Nc2ccc(C)cc2)nc(O)cc1=O	DAX1 inh-2 4.5
O=C(NCCc1ccccc1Cl)[C@@H]1CCCN1C(=O)[C@@H](NS(=O)(=O)c1ccc(F)cc1F)c1ccccc1	none (no result: DAX1 inh-2)
Clc1ccc(-n2ncc3c(NCc4ccco4)ncnc32)cc1	hgDAF-12 ag 13
COc1ccccc1CCNC(=O)c1ccccc1SCC(=O)N1CCCC1	none

Assay outcomes from PubChem BioAssay.
